PubChem BioAssay (EPA / NIEHS)
Records with an inconclusive call do not appear. Calls of active or inactive are those of the source. The calls were made as follows: active = hit-call score of the fitted dose curve at least 0.9, where 1 is the maximum; inconclusive = response in the unintended direction; inactive = score below 0.9.

The compounds below were run against Glucocorticoid receptor (Homo sapiens) (UniProt P04150) (assay: ATG_GR_TRANS: Attagene TRANS-FACTORIAL HepG2 Assay for human Glucocorticoid Receptor (GR) (AID 2282978;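 also: activators score as hits since higher reporter transcript over DMSO is fitted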)). Settings: HepG2 Attagene TRANS GR reporter, mRNA transcription.
Sequence of Glucocorticoid receptor (Homo sapiens) (P04150 whole entry, looked up): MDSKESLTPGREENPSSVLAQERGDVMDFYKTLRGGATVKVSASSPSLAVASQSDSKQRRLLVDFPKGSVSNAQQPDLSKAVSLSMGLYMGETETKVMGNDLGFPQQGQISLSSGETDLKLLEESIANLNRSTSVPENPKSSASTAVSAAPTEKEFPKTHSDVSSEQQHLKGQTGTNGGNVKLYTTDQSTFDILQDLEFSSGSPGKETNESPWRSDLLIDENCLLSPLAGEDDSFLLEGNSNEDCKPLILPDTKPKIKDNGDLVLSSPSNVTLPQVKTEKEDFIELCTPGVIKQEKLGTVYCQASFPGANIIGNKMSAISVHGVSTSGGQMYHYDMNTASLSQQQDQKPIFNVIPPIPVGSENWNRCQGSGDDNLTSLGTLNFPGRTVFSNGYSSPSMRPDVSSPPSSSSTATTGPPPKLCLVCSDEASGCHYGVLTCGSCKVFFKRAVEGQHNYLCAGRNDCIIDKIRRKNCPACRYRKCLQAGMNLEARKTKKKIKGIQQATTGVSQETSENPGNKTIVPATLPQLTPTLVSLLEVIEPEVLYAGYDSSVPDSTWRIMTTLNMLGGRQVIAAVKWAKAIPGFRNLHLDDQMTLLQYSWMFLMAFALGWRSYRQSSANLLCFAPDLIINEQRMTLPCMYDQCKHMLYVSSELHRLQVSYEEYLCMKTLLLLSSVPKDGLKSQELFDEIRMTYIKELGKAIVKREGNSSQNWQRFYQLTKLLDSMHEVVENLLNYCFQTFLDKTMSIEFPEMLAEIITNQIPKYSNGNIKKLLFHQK
Method: ATG_TRANS is a cell-based, multiplexed-readout assay that uses HepG2, a human liver cell line, with measurements taken at 24 hours after chemical dosing in a 24-well plate.ATG_GR_TRANS is one of 30 assay component(s) measured or calculated from the ATG_TRANS assay. It is designed to make measurements of mRNA induction, a form of inducible reporter, as detected with fluorescence intensity signals by Reverse transcription polymerase chain reaction (RT-PCR) and Capillary electrophoresis technology.Data from the assay component ATG_GR_TRANS was analyzed into 1 assay endpoint. This assay endpoint, ATG_GR_TRANS, was analyzed in the positive analysis fitting direction relative to DMSO as the negative control and baseline of activity. Using a type of inducible reporter, measures of mRNA for gain-of-signal activity can be used to understand the reporter gene at the transcription factor-level as they relate to the gene NR3C1. Furthermore, this assay endpoint can be referred to as a primary readout, because this assay has produced multiple assay endpoints where this one serves a reporter gene function. To generalize the intended target to other relatable targets, this assay endpoint is annotated to the nuclear receptor intended target family, where the subfamily is steroidal.
Human liver HepG2 cells are transiently transfected with multiple reporter transcription units (MRTUs) in 6-well plates using FuGene 6 reagent (Roche; 3 ml FuGene/1 mg DNA). The MRTU constructs are regulated by a cis-regulating element (promoter). […] A major difference between the CIS and TRANS system is that in CIS activities of endogenous TFs are measured, whereas the TRANS assay evaluates changes in activities of exogenous, chimeric NR-Gal4 proteins. […] At the end of 24 hour incubation, total RNA was isolated using TriZol reagent (Invitrogen). The isolated RNA is then reverse-transcribed using oligo(dT) primer and Mo-MLV reverse transcriptase (Invitrogen) with DNAse I (Ambion) treatment for 30 min. The one-tenth of the produced cDNA was amplified by PCR using Taq DNA polymerase (Invitrogen) and two reporter sequence-specific primers. The PCR products were fluorescently labeled by primer extension with 6-arboxyfluorescein (6-FAM) 5'-labeled reporter sequence-specific primer (2 min at 95 C, 20 s at 68 C and 10 min at 72 C) and these products were digested with 5U of HpaI (New England Biolabs) for 2h at 37 C. The fragments were purified using Qiaquick PCR columns (Qiagen), analyzed on an ABI 3130xL genetic analyzer (Applied Biosystems) with peak positions identified by using a set of X-rhodamine (ROX)-labeled MapMarker1000 molecular weight standards (BioVentures). The raw capillary electrophoresis data was processed using Attagraph software (Attagene).
`C(=C(c1ccccc1)c1ccccc1)c1ccccc1` was tested, and the outcome was “inactive”. For `C#C[C@]1(O)CC[C@H]2[C@@H]3CCc4cc(OC)ccc4[C@H]3CC[C@@]21C`, the outcome was “inactive”. With `OCCCC(F)(F)C(F)(F)C(F)(F)F` the outcome was “inactive”. `CCc1ccc(C(c2ccc(CC)cc2)C(Cl)Cl)cc1` was tested, and the outcome was “inactive”. `CCCCCCOC(=O)c1ccccc1O` was tested, and the outcome was “inactive”. In the case of `O=C(O)C(F)(OC(F)(F)C(F)(OC(F)(F)C(F)(OC(F)(F)C(F)(F)C(F)(F)F)C(F)(F)F)C(F)(F)F)C(F)(F)F` (stereo not given), the outcome is reported as “inactive”. `O=S(=O)(OCCOC(F)(F)F)C(F)(F)F` was tested, and the outcome was “inactive”. `CCCCOCCOCCOC(=O)CCCCC(=O)OCCOCCOCCCC` was tested, and the outcome was “inactive”. With `O=C(Cl)C(F)(F)C(F)(F)C(F)(F)C(F)(F)C(F)(F)C(F)(F)C(F)(F)C(F)(F)F` the outcome was “inactive”. In the case of `O=C(O)C(F)(F)C(F)(F)C(F)(F)F`, the outcome is reported as “inactive”. With `FC(F)(Br)C(F)(F)C(F)(F)C(F)(F)C(F)(F)C(F)(F)Br` the outcome was “inactive”. For `Cc1ccc(S(=O)(=O)NCl)cc1`, the outcome was “inactive”. In the case of `FC(F)(F)C(F)(F)C(F)(F)C(F)(F)C(F)(F)C(F)(F)C(F)(F)Br`, the outcome is reported as “inactive”. In the case of `CCN(CC)c1ccc2c(C)cc(=O)oc2c1`, the outcome is reported as “inactive”. For `CCCCC(CC)COP(=O)(O)OCC(CC)CCCC` (stereo not given), the outcome was “inactive”. For `CC/C=C\CCOC(C)=O`, the outcome was “inactive”. For `CCO[Si](CCC(F)(F)C(F)(F)C(F)(F)C(F)(F)C(F)(F)C(F)(F)F)(OCC)OCC`, the outcome was “inactive”. With `FC(F)(F)C(F)(F)C(F)(F)C(F)(F)C(F)(F)C(F)(F)C(F)(F)C(F)(F)F` the outcome was “inactive”. With `OCCCC(F)(F)C(F)(F)C(F)(F)C(F)(F)C(F)(F)C(F)(F)C(F)(F)F` the outcome was “inactive”. In the case of `C=CC(F)(F)C(F)(F)C(F)(F)C(F)(F)C(F)(F)C(F)(F)C(F)(F)C(F)(F)C=C`, the outcome is reported as “inactive”. With `O=S(=O)(OCC(F)F)C(F)(F)F` the outcome was “inactive”. With `FC(F)(F)C(F)(F)C(F)(F)C(F)(F)C(F)(F)CCI` the outcome was “inactive”. `CC/C=C\CCOC(=O)c1ccccc1` was tested, and the outcome was “inactive”. In the case of `CS(C)(=O)=O`, the outcome is reported as “inactive”. With `CC(C)OC(=O)c1ccccc1C(=O)OC(C)C` the outcome was “inactive”. `O=C(O)C(F)(F)C(F)(F)F` was tested, and the outcome was “inactive”. With `CO[Si](OC)(c1ccccc1)c1ccccc1` the outcome was “inactive”. In the case of `Cc1cccc(N(C)C)c1`, the outcome is reported as “inactive”. `CC(Cc1ccc(O)c(O)c1)C(C)Cc1ccc(O)c(O)c1` (stereo not given) was tested, and the outcome was “inactive”. `CC(C)(C)C(=O)CC(=O)C(F)(F)C(F)(F)C(F)(F)F` was tested, and the outcome was “inactive”. With `c1ccc(B(c2ccccc2)c2ccccc2)cc1` the outcome was “inactive”. With `Nc1cc(Cl)c(N)c(Cl)c1` the outcome was “inactive”. For `O=C(O)C=C(C(F)(F)F)C(F)(F)F`, the outcome was “inactive”. In the case of `CCCCCCCCC(F)(F)C(F)(F)C(F)(F)C(F)(F)C(F)(F)C(F)(F)F`, the outcome is reported as “inactive”. With `O=C(O)C(F)(F)C(F)(F)C(F)F` the outcome was “inactive”. With `C=CC/C=C/C/C=C/C/C=C/C` the outcome was “inactive”. `C=C(C)C(=O)OCCC(F)(F)C(F)(F)C(F)(F)C(F)(F)C(F)(C(F)(F)F)C(F)(F)F` was tested, and the outcome was “inactive”. For `O=C(CC(=O)C(F)(F)C(F)(F)F)C(F)(F)F`, the outcome was “inactive”. With `O=C(O)C(F)(F)C(F)(F)C(F)(F)C(F)(F)C(F)(F)C(F)(F)C(F)(F)C(F)(F)Cl` the outcome was “inactive”. `FC(F)(F)C(F)(F)C(F)(F)C(F)(F)C(F)(F)C(F)(F)CC1CO1` (stereo not given) was tested, and the outcome was “inactive”.
